Results on 40 molecules are retold here after PubChem BioAssay (Tox21).

Results filed as inconclusive are left out. Activity calls are given as the source filed them. Calls follow the shape of the dose curve; as a rule, active = well fitted inhibition curve with a large enough effect in the repeat runs; inconclusive = weak or mixed curves; inactive = flat fitted curve, though single readings scatter.
% is scaled to controls: 0 for no effect and ±100 for the full control effect; potency is read from the fitted curve at half-maximal effect.

Sequence of Voltage-gated inwardly rectifying potassium channel KCNH2 (Homo sapiens) (Q12809 whole entry, looked up): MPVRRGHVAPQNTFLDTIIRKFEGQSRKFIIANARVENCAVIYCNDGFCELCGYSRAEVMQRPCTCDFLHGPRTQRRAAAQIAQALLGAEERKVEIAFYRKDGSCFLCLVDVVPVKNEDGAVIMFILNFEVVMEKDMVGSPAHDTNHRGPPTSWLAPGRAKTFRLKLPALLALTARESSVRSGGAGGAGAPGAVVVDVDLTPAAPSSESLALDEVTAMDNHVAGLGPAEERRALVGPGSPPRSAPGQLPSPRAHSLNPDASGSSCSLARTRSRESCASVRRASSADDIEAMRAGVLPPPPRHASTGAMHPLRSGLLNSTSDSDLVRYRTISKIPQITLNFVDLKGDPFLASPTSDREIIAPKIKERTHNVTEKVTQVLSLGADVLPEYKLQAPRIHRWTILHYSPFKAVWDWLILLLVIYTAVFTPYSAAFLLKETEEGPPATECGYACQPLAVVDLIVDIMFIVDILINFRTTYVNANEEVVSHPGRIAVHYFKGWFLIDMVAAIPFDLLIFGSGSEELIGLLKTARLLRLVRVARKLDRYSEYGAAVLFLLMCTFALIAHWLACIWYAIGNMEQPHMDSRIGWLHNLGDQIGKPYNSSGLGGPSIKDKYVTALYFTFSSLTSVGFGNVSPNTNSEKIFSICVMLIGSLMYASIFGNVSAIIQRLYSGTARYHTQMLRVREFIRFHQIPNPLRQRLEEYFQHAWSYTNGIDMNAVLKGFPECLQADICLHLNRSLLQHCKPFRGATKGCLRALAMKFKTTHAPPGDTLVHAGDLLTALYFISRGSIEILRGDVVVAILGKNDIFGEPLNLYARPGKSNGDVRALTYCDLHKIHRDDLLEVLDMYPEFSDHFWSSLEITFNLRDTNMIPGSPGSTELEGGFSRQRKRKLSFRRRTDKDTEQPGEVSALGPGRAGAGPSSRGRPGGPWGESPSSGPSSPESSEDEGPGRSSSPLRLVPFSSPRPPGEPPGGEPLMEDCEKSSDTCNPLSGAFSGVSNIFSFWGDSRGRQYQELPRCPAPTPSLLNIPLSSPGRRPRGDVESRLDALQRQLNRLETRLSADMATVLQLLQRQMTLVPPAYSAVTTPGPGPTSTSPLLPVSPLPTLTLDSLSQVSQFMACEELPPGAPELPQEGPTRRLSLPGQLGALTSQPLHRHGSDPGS

The target of the experiment is Voltage-gated inwardly rectifying potassium channel KCNH2 (Homo sapiens) (UniProt Q12809). Briefly: Human Ether-a-go-go-Related Gene (hERG) channel small molecule antagonists: fluorescence cell-based qHTS assay (AID 1671200). Also: nearly all actives have a fitted effect of over 50% in size. To be noted: hERG-U2OS cells, FluxOR thallium flux fluorescence; series mostly up to 76.8 µM; activity change, negative = inhibition: at the top concentration. From the text:
National Center for Advancing Translational Sciences [NCATS]
U.S. Environmental Protection Agency [EPA]
National Institutes of Environmental Health Sciences [NIEHS]
National Toxicology Program [NTP]
U.S. Food and Drug Administration [FDA]
Mutations in the hERG channel cause Long QT (LQT) syndrome. LQT syndrome is a cardiac disorder which can cause ventricle arrhythmia and sudden death. Additionally, compounds which block the hERG channel can cause acquired LQT syndrome. Several FDA approved drugs have been removed from the market due to their hERG blocking activity. A cell-based hERG channel inhibition assay can be used to screen chemical compounds that inhibit hERG channel. This assay measures hERG channel activity using thallium ions as surrogate ions to measure potassium into the cells.
Tox21 Assay Protocol Summary:
hERG-U2OS cells were resuspended in culture medium and dispensed into 1536-well, black wall/clear-bottom plates at 1000cells/well/3uL using a Multidrop Combi dispenser (Thermo Fisher, Waltham, MA). After plates were incubated at 37 C overnight, 3 uL of Loading Buffer provided by FluxOR II Potassium Ion Channel Assay kit (Thermo, Carlsbad, CA) was added to each well. The assay plates were then incubated at room temperature in the dark for 1h. […] After the assay plates were incubated at room temperature for 10 min, 1 uL of Stimulus Buffer provided by FluxOR II Potassium Ion Channel Assay kit was added into each well and fluorescence intensity (480nm excitation/540nm emission) was continuously measured for 2 min at 1 second intervals using a Functional Drug Screening System (FDSS) 7000EX kinetic plate reader (Hamamatsu, Japan).
For orientation: The hERG channel carries a current that helps repolarise heart muscle cells.
For `COc1cccc(C=O)c1`, the “activity change, negative = inhibition” value is -1.27% (inactive).
On to `COC1=CC(=O)O[C@@H](/C=C/c2ccccc2)C1`, for which the “activity change, negative = inhibition” value was -8.45% (inactive).
On the same count and under the same terms, as for `CCC(=O)c1ccc(Cl)cc1`, the figure is 4.69% (inactive).
With `CC(Cc1ccccc1)NCCCCl` (stereo not given), the Potency was 15.1 µM (active).
With `C1CN2CCC1CC2`, the “activity change, negative = inhibition” value was 3.52% [at 35.3 µM] (inactive).
In the case of `CN=CNc1ccc(C)cc1C`, the “activity change, negative = inhibition” value is -1.95% (inactive).
Still for that read-out and setting: as for `CC#Cc1cc(C)nc(Nc2ccccc2)n1`, the figure is 0.178% (inactive); as for `CCC(C(N)=O)N1CCCC1=O` (stereo not given), 0.195% [at 35.3 µM] (inactive).
On the same count and under the same terms, as for `CCCCOC(C)=O`, the figure is -9.61% (inactive).
With `O=c1[nH]oc2c1CCNC2`, the “activity change, negative = inhibition” value is -0.796% [at 35.3 µM] (inactive).
Same read-out and setting: as for `CC1NCCOC1c1ccccc1` (stereo not given), the figure is 4.66% [at 35.3 µM] (inactive).
On the same count and under the same terms, next, `CN1C(=O)COc2c(C(=O)NC3CN4CCC3CC4)cc(Cl)cc21` (stereo not given): -7.84% [at 35.3 µM] (inactive); `CC(C)(C)C(=O)C(Cl)Cl`: 3.23% (inactive); `O=C1CCCCC1Cl` (stereo not given): 3.1% (inactive).
On the same count and under the same terms, next, `CCc1ccc(C2CCNCC2)cc1`: -11.9% [at 35.3 µM] (inactive); `NNC(N)=O`: -4.2% (inactive); `CCCCCCC(=O)CCCCCC/C=C/C[C@@H](O)[C@H](O)[C@@](N)(CO)C(=O)O`: 0.803% [at 15.8 µM] (inactive).
Consider `CN(C)CCN(C)C`, for which the “activity change, negative = inhibition” value was -0.761% (inactive).
The same measure, in the same setting: as for `Brc1c(Br)c(Br)c(Br)c(Br)c1Br`, the figure is 19.9% [at 6.97 µM] (inactive); as for `CC[C@H](O)C(C[C@H](C)N(C)C)(c1ccccc1)c1ccccc1`, -7.41% (inactive).
Same read-out and setting: next, `O=C(O)C(F)(F)C(F)(F)C(F)(F)C(F)(F)C(F)(F)C(F)(F)F`: 3.14% (inactive); `CC(C)(N)Cc1ccccc1Cl`: 3.16% [at 35.3 µM] (inactive); `C(COCC1CO1)OCC1CO1` (stereo not given): 0.822% (inactive).
On the same count and under the same terms, as for `CC(C)(N)Cc1ccc(Cl)cc1`, the figure is -0.55% [at 35.3 µM] (inactive); as for `[O-][Br+2]([O-])O`, -4.59% [at 35.3 µM] (inactive); as for `C[C@H](N)C(=O)c1ccccc1`, -1.69% (inactive).
Consider `CS(=O)(=O)Cl`, for which the “activity change, negative = inhibition” value was -4.3% (inactive).
For `CCCN1CCC[C@@H]2Cc3nc(N)ncc3C[C@H]21`, the “activity change, negative = inhibition” value was -1.61% [at 35.3 µM] (inactive).
For `CC1N=C(N)OC1c1ccccc1` (stereo not given), the “activity change, negative = inhibition” value is -5.28% (inactive).
`BrCC1CO1` (stereo not given): the “activity change, negative = inhibition” value is 0.403% (inactive).
For the molecule `CCCOc1nn(C(=O)NS(=O)(=O)c2ccccc2C(=O)OC)c(=O)n1C`, the “activity change, negative = inhibition” value is -0.961% (inactive).
On to `Cn1c(N)nc2c3cccnc3ccc21`, for which the “activity change, negative = inhibition” value is -0.757% (inactive).
The same measure, in the same setting: next, `O=CCCl`: 2.83% (inactive).
Regarding `CCCOC(=O)Cc1ccc(OCC(=O)N(CC)CC)c(OC)c1`, the “activity change, negative = inhibition” value is 0.611% [at 35.3 µM] (inactive).
`CCN(CCO)CCO`: the “activity change, negative = inhibition” value was -0.705% (inactive).
On the same count and under the same terms, next, `CCCCCCCC(=O)Cl`: -1.09% (inactive); `CC(C)c1ccc(O)cc1`: 2.55% (inactive).
As for `COc1ccc(C=O)cc1O`, the “activity change, negative = inhibition” value is 7.2% (inactive).
The same measure, in the same setting: as for `Cc1cc(OC(=O)N(C)C)nn1C(=O)N(C)C`, the figure is -6.66% (inactive).
For the molecule `C=CCN1CC[C@]23CCCC[C@H]2[C@H]1Cc1ccc(O)cc13`, the “activity change, negative = inhibition” value was -15.5% [at 35.3 µM] (inactive).
